Only a selection was taken, and hits are over-represented in it overall.
NOMO-1 viab – STK33 inhibitor candidate reducing NOMO-1 cell viability; NOMO-1 AML viability, CellTiter-Glo luminescence, 72 h; AID 2330; actives 7.5% (n = 37,000); inhibition, % (no concentration beside the values); in the data active = inhibition above about 80%; inconclusive = no clear call, values can overlap the other calls
STK33 kin inh – blocks human STK33 kinase activity | ADP-Glo luminescence, MBP substrate | inhibition, % at 12.5 µM | actives 0.44% (n = 27,000) | AID 2322; in the data active = inhibition above about 20%; inconclusive = no clear call, values can overlap the other calls
Target sequence (Q9BYT3 whole entry, looked up): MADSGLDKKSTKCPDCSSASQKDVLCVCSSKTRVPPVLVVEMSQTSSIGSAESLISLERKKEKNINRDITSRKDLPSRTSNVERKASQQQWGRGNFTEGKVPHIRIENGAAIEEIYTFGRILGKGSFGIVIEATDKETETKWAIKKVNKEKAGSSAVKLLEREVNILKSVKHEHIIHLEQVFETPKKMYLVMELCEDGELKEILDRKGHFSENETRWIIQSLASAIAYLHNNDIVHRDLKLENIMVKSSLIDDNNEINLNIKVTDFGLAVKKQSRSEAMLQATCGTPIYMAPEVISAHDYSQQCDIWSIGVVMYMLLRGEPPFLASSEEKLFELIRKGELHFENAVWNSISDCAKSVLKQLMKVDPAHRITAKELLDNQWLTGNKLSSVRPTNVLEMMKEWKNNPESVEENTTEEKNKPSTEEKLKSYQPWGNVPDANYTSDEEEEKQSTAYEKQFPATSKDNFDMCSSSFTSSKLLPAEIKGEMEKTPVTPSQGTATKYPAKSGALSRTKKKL
PD-1 reversal – reversal of PD-1 mediated T-cell inhibition; primary human CD4 T cells, PD-L1 beads, CellTiter-Glo 96 h; activation, % (concentration not given with the values); 29,000 tested, under 10 active; AID 2316; call rule not given here
A number is an active result.

How did COC(=O)c1ccccc1NC(=O)CN(C)S(=O)(=O)c1cc(Cl)ccc1Cl do in these assays?
NOMO-1 viab: inactive; STK33 kin inh: inactive; PD-1 reversal: inactive

What do the screens show for `COc1ccc(-n2c(SCC(=O)N3CCOCC3)nnc2-c2ccc(Cl)cc2)cc1`?
NOMO-1 viab: inactive; STK33 kin inh: inactive; PD-1 reversal: inactive

What do the screens show for `O=C(Oc1ccccc1OC(=O)c1ccccc1)c1ccccc1`?
NOMO-1 viab: 115; PD-1 reversal: inactive

What do the screens show for `O=C(O)C1Cc2ccccc2C1`?
NOMO-1 viab: inactive; PD-1 reversal: inactive

Results for C[C@@H]1CN([C@@H](C)CO)C(=O)c2cc(N(C)C)ccc2O[C@@H]1CN(C)Cc1ccc(Oc2ccccc2)cc1 ?
NOMO-1 viab: 90; PD-1 reversal: inactive

What do the screens show for `C[C@H]1CN([C@@H](C)CO)C(=O)c2cc(NC(=O)Nc3ccc(F)cc3)ccc2O[C@H]1CN(C)Cc1ccc(-c2ccccc2)cc1`?
NOMO-1 viab: 111; PD-1 reversal: inactive

Results for COc1ccc(/C=C2/C(=O)C(C(C)C)=CCC2C)cc1 (centres undefined) ?
NOMO-1 viab: inactive; PD-1 reversal: inactive

Results for O=C1CC(c2ccccc2)=NN1 ?
NOMO-1 viab: inactive; PD-1 reversal: inactive

Results for COc1ccc(C(=O)CSc2nnc(-c3ccc(C)cc3)n2-c2ccc(C)cc2)cc1 ?
NOMO-1 viab: inactive; STK33 kin inh: inactive

Results for C[C@H](CO)N1C[C@H](C)[C@H](CN(C)CC2CC2)Oc2c(NC(=O)CCCCCC(=O)Nc3ccccc3N)cccc2C1=O ?
NOMO-1 viab: inactive; PD-1 reversal: inactive

Results for C[C@@H]1CN([C@@H](C)CO)C(=O)c2cccc(NS(=O)(=O)c3ccc(Cl)cc3)c2O[C@@H]1CN(C)S(=O)(=O)c1cccs1 ?
NOMO-1 viab: 85; PD-1 reversal: inactive

What do the screens show for `C[C@H]1CN([C@@H](C)CO)C(=O)Cc2cc(NC(=O)Nc3ccc(C(F)(F)F)cc3)ccc2O[C@@H]1CN(C)S(=O)(=O)c1cn(C)cn1`?
NOMO-1 viab: inactive; STK33 kin inh: inactive; PD-1 reversal: inactive

What do the screens show for `Nc1ncnc(NCCCN2CCOCC2)c1[N+](=O)[O-]`?
NOMO-1 viab: inactive; STK33 kin inh: inactive; PD-1 reversal: inactive

What do the screens show for `C[C@@H]1CN([C@@H](C)CO)C(=O)Cc2cc(NC(=O)Nc3ccccc3)ccc2O[C@@H]1CN(C)Cc1ccc(C(=O)Nc2ccccc2N)cc1`?
NOMO-1 viab: 124.1; PD-1 reversal: inactive

How did O=C(COc1cccc2ccccc12)Nc1cc([N+](=O)[O-])ccc1O do in these assays?
NOMO-1 viab: inactive; STK33 kin inh: inactive

What do the screens show for `C[C@H]1CN([C@@H](C)CO)C(=O)Cc2cc(NC(=O)C3CCCCC3)ccc2O[C@H]1CN(C)Cc1ccc(Oc2ccccc2)cc1`?
NOMO-1 viab: inactive; STK33 kin inh: inactive; PD-1 reversal: inactive

What do the screens show for `Cc1ccc(S(=O)(=O)Nc2ccc3c(c2)C(=O)N([C@@H](C)CO)C[C@H](C)[C@@H](CN(C)Cc2ccc(C(F)(F)F)cc2)O3)cc1`?
NOMO-1 viab: inconclusive; STK33 kin inh: inactive; PD-1 reversal: inactive

How did CNC1CCc2cc(OC)c(OC)c(OC)c2-c2ccc(OC)c(=O)cc21 (centres undefined) do in these assays?
NOMO-1 viab: 97.4; STK33 kin inh: inactive; PD-1 reversal: inactive

How did CC12CC3CC(C1)CC(NC(=O)c1ccc(Cl)cc1Cl)(C3)C2 do in these assays?
NOMO-1 viab: 115; PD-1 reversal: inactive

Results for c1csc(-c2nnc(CSc3cccc4cccnc34)o2)c1 ?
NOMO-1 viab: 112; PD-1 reversal: inactive

How did COc1ccccc1-n1nnnc1SCC(=O)Nc1ccc(Br)cc1 do in these assays?
NOMO-1 viab: inactive; STK33 kin inh: inactive

What do the screens show for `Cc1cc(C)n(CC(O)Cn2c3ccccc3c3ccccc32)c(=O)n1` (centres undefined)?
NOMO-1 viab: inactive; STK33 kin inh: inactive

Results for C[C@H](CO)N1C[C@H](C)[C@H](CN(C)S(=O)(=O)c2cn(C)cn2)Oc2ccc(NC(=O)Nc3ccc(C(F)(F)F)cc3)cc2CC1=O ?
NOMO-1 viab: 125

Results for O=C(Nc1ccccc1)c1cc([N+](=O)[O-])ccc1Cl ?
NOMO-1 viab: 118; STK33 kin inh: inactive; PD-1 reversal: inactive

What do the screens show for `O=C(C1CC(=O)N(c2ccccc2)C1)N(Cc1ccccc1)Cc1ccccc1` (centres undefined)?
NOMO-1 viab: inactive; PD-1 reversal: inactive

Results for CCCCC1(Cc2ccccc2)C(=O)Nc2ccccc2C1=O (centres undefined) ?
NOMO-1 viab: inactive; PD-1 reversal: inactive

How did Nc1ccccc1C(=O)NCc1c(F)cccc1Cl do in these assays?
NOMO-1 viab: inactive; PD-1 reversal: inactive

What do the screens show for `C[C@@H]1CN([C@H](C)CO)C(=O)c2cccc(NC(=O)CCCCCC(=O)Nc3ccccc3N)c2O[C@@H]1CN(C)Cc1ccc2c(c1)OCO2`?
NOMO-1 viab: inactive; PD-1 reversal: inactive

Results for COc1ccc(-c2nnc(Nc3cccc(C(F)(F)F)c3)c3ccccc23)cc1 ?
NOMO-1 viab: 116; PD-1 reversal: inactive

How did Cc1ccc2ccc(C(Nc3ccccn3)c3ccc(Cl)c(Cl)c3)c(O)c2n1 (centres undefined) do in these assays?
NOMO-1 viab: 117; STK33 kin inh: inactive; PD-1 reversal: inactive

What do the screens show for `CN(C)S(=O)(=O)c1ccc(C(=O)Nc2nc3c(s2)CCc2ccccc2-3)cc1`?
NOMO-1 viab: 113; PD-1 reversal: inactive

What do the screens show for `COc1cccc2sc(NC(=O)c3ccc(S(=O)(=O)N(C)C)cc3)nc12`?
NOMO-1 viab: inactive; STK33 kin inh: inactive; PD-1 reversal: inactive

What do the screens show for `C[C@H]1CN([C@@H](C)CO)C(=O)c2cc(NC(=O)Nc3cccc4ccccc34)ccc2O[C@H]1CN(C)Cc1ccccc1`?
NOMO-1 viab: inactive; PD-1 reversal: inactive

What do the screens show for `COc1ccc(S(=O)(=O)n2nc(C)cc2C)cc1N(C)S(=O)(=O)c1ccccc1`?
NOMO-1 viab: inactive; STK33 kin inh: inactive; PD-1 reversal: inactive

Results for COC(=O)c1cc(NC(=O)CSc2ccccn2)cc(C(=O)OC)c1 ?
NOMO-1 viab: inactive; STK33 kin inh: inactive

Results for C[C@@H]1CC(=O)c2c(ccc3c2C(=O)c2cccc(O)c2C3=O)C1 ?
NOMO-1 viab: inactive; STK33 kin inh: inactive; PD-1 reversal: inactive

What do the screens show for `C[C@@H]1CN([C@H](C)CO)C(=O)Cc2cc(N(C)C)ccc2O[C@H]1CN(C)Cc1ccc(C(=O)Nc2ccccc2N)cc1`?
NOMO-1 viab: 127; PD-1 reversal: inactive

What do the screens show for `C[C@@H]1CN([C@H](C)CO)C(=O)Cc2cc(NC(=O)Nc3ccc(C(F)(F)F)cc3)ccc2O[C@@H]1CN(C)Cc1ccc(C(=O)O)cc1`?
NOMO-1 viab: inactive; STK33 kin inh: inactive; PD-1 reversal: inactive

Results for COc1ccc2nc(SCC(=O)NC3CCCC3)[nH]c2c1 ?
NOMO-1 viab: inactive; STK33 kin inh: inactive; PD-1 reversal: inactive

What do the screens show for `C[C@@H]1CN([C@@H](C)CO)C(=O)Cc2cc(NC(=O)Nc3ccccc3)ccc2O[C@@H]1CN(C)Cc1ccc(Oc2ccccc2)cc1`?
NOMO-1 viab: inactive; STK33 kin inh: inactive; PD-1 reversal: inactive

What do the screens show for `CCCCCC(O)CC(O)CCc1ccc(O)c(OC)c1` (centres undefined)?
STK33 kin inh: inactive

What do the screens show for `COc1ccc(NC(=O)Nc2ccc3c(c2)CC(=O)N([C@@H](C)CO)C[C@H](C)[C@H](CN(C)Cc2ccc(C(F)(F)F)cc2)O3)cc1`?
NOMO-1 viab: inactive; STK33 kin inh: inactive

How did C[C@@H]1CN([C@H](C)CO)C(=O)Cc2cc(NC(=O)Nc3cccc4ccccc34)ccc2O[C@H]1CN(C)Cc1ccc(C(=O)Nc2ccccc2N)cc1 do in these assays?
NOMO-1 viab: inactive; PD-1 reversal: inactive

What do the screens show for `O=c1c(O)c(-c2ccccc2)oc2cc(O)ccc12`?
NOMO-1 viab: inactive; STK33 kin inh: 32

What do the screens show for `O=C(Oc1c(CN2CCOCC2)cc(Cl)c2cccnc12)c1ccc(F)cc1`?
NOMO-1 viab: 109; STK33 kin inh: inactive
